Inconclusive results are not listed. A call without a number means that no potency is given here. Activity calls are given as the source filed them. Unless noted, calls follow the shape of the dose curve; as a rule, active = well fitted curve in the direction sought with a large enough effect; inconclusive = small, poorly fitted or top-dose-only effect, or another doubt; inactive = no such curve, though single readings can be large; an effect the other way counts as inactive or inconclusive.
Columns and labels:
[1] = Natriuretic polypeptide receptor (hNpr1) antagonism - Pilot counterscreen GloSensor control cell line (AID 1347045; calls by dose curve; also: series mostly up to about 38 µM)
Summary of the method: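 HEK293 cGMP-sensor cells; 2% GloSensor reagent 2 h RT; LOPAC compounds in 1:5 titrations 30-50 min; 50 uM SNP 20 min; luminescence pre-read and post-read.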

[2] = target: Atrial natriuretic peptide receptor 1 (Homo sapiens) (UniProt P16066); experiment: Natriuretic polypeptide receptor (hNpr1) antagonism - Pilot screen (AID 1347049; calls by dose curve;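 also: HEK293 cells with hNpr1 and GloSensor cGMP luciferase stimulated by 0.1 nM hNppA; agonist-evoked cGMP luminescence read 20 min after hNppA addition; series mostly up to about 58 µM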)
Summary of the method: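 Receptor antagonism read as cGMP-dependent luminescence in hNpr1/pGS-40F HEK293 cells: pre-read after 30 min compound exposure, post-read 20 min after hNppA agonist at 0.1 nM final, all at room temperature, protected from light; A-71915 titration as control.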

[3] = target: Atrial natriuretic peptide receptor 2 (Homo sapiens) (UniProt P20594); experiment: Natriuretic polypeptide receptor (hNpr2) antagonism - Pilot subtype selectivity assay (AID 1347050; calls by dose curve)
Summary of the method: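 Antagonist mode: compounds (LOPAC1280, seven 1:5 dilutions) added 30 min before 1 nM hNppC stimulation of hNpr2-HEK293 cGMP-sensor cells; luminescence read before and 20 min after agonist at ambient temperature.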

[4] = NS1 protein of Zika virus - qHTS assay to identify small molecule inhibitors in human HEK 293 cells (AID 1347053); also: series mostly up to about 46 µM; nearly all actives have a fitted effect of over 55% in size
Summary of the method: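 TR-FRET signal from two anti-ZIKV NS1 antibodies quantified NS1 in HEK 293 cells 24 h after MR766 infection at MOI = 0.5; compounds were added 1 h before virus. Uninfected cells and infected cells defined the NS1 normalization range.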

[5] = target: T1, Tyrosine-protein phosphatase non-receptor type substrate 1 (Homo sapiens) + Leukocyte surface antigen CD47 (Homo sapiens) (UniProt P78324+Q08722); experiment: CD47-SIRPalpha protein protein interaction - LANCE assay qHTS validation (AID 1347057; active = well fitted curve in the direction sought with a large enough effect in the signal ratio, with a control signal flat, not every such curve was filed as active; the % refers to the signal ratio; also: series mostly up to about 38 µM)
Summary of the method: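 Inhibition of soluble CD47/SIRPalpha ectodomain association by titrated compounds, measured as 665/615 nm time-resolved FRET ratio after sequential 30 min room-temperature incubations.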

[6] = target: T1, Tyrosine-protein phosphatase non-receptor type substrate 1 (Homo sapiens) + Leukocyte surface antigen CD47 (Homo sapiens); experiment: CD47-SIRPalpha protein protein interaction - Alpha assay qHTS validation (AID 1347059);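 also: bead proximity luminescence from CD47 binding SIRPalpha after compound preincubation with SIRPalpha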
Summary of the method: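 AlphaScreen signal between CD47-His (12.5 nM) and biotin-SIRPalpha (25 nM) soluble extracellular domains, bead-captured via Ni-NTA and streptavidin. Compounds, in 7-point titrations, met SIRPalpha 30 min before CD47; PBS pH 7.4 with 0.05% IGEPAL.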

[7] = qHTS of pediatric cancer cell lines to identify multiple opportunities for drug repurposing: Primary screen for TC32 cells (AID 1347089); also: nearly all actives have a fitted effect of over 60% in size; also: potency is read from the fitted curve at half-maximal effect
Summary of the method: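 Luminescent ATP read-out (CellTiter-Glo) of metabolically active TC32 cells after 48 h exposure. Concentration-response curves came from 11-point (MIPE, 0.78 nM–46 µM) or 8-point (NPC, 0.59 nM–46 µM) primary titrations; follow-up used 11 points.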

[8] = qHTS of pediatric cancer cell lines to identify multiple opportunities for drug repurposing: Primary screen for DAOY cells (AID 1347090); also: nearly all actives have a fitted effect of over 55% in size; also: potency is read from the fitted curve at half-maximal effect
Summary of the method: (§1)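 Cell viability, CellTiter-Glo luminescence; 500-1,000 cells/well, 8- or 11-point titration, 48 h compound exposure at 37 degrees C, 5% CO2. Controls: DMSO neutral, bortezomib 2.3 µM final as positive.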

[9] = qHTS of pediatric cancer cell lines to identify multiple opportunities for drug repurposing: Primary screen for SJ-GBM2 cells (AID 1347091); also: potency is read from the fitted curve at half-maximal effect
Summary of the method: as §1

[10] = qHTS of pediatric cancer cell lines to identify multiple opportunities for drug repurposing: Primary screen for A673 cells (AID 1347092); also: nearly all actives have a fitted effect of over 45% in size; also: potency is read from the fitted curve at half-maximal effect
Summary of the method: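 Cell viability of A673 measured by CellTiter-Glo ATP luminescence after 48 hours compound exposure. Dilution series spanned 0.78 nM to 46 µM (MIPE, 11-point) or 0.59 nM to 46 µM (NPC, 8-point); bortezomib 2.3 uM positive control.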

[11] = qHTS of pediatric cancer cell lines to identify multiple opportunities for drug repurposing: Primary screen for SK-N-MC cells (AID 1347093); also: potency is read from the fitted curve at half-maximal effect
Summary of the method: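 Metabolically active cells were quantified by ATP-dependent luminescence (CellTiter-Glo, 15 min at room temperature) following 48 h treatment. Cells had been plated at 500-1,000 per well and settled for 5 h beforehand.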

[12] = qHTS of pediatric cancer cell lines to identify multiple opportunities for drug repurposing: Primary screen for BT-37 cells (AID 1347094); also: potency is read from the fitted curve at half-maximal effect
Summary of the method: (§2)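 Phenotypic viability qHTS, 48 h compound exposure, CellTiter-Glo luminescence read-out; multi-concentration dosing so that potency and efficacy derive directly from the primary screen's curves.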

[13] = qHTS of pediatric cancer cell lines to identify multiple opportunities for drug repurposing: Primary screen for NB-EBc1 cells (AID 1347095); also: potency is read from the fitted curve at half-maximal effect
Summary of the method: as §2

[14] = qHTS of pediatric cancer cell lines to identify multiple opportunities for drug repurposing: Primary screen for U-2 OS cells (AID 1347096); also: nearly all actives have a fitted effect of over 50% in size; also: potency is read from the fitted curve at half-maximal effect
Summary of the method: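 Cells (500-1,000/well) rested 5 h, then received compounds for 48 h; metabolically active cells were measured by CellTiter-Glo luminescence. Final concentrations spanned up to 46 µM (MIPE, 11-point) or 0.59 nM-46 µM (NPC, 8-point) in primary screens, 11-point in follow-ups.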

[15] = target: Parathyroid hormone/parathyroid hormone-related peptide receptor (Homo sapiens) (UniProt Q03431); experiment: qHTS for PTHR1 Agonists: Optimization Screen against the NCGC LOPAC library (AID 1347079);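 also: GloSensor cAMP luminescence in HEK-293 GP2 cells expressing human PTHR1 with IBMX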
Summary of the method: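 Signal increase flags agonism. GP2 cells, derived from HEK-293, express human PTHR1 and a GloSensor cAMP construct.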

Chain of Atrial natriuretic peptide receptor 1 (Homo sapiens) (P16066 whole entry, looked up): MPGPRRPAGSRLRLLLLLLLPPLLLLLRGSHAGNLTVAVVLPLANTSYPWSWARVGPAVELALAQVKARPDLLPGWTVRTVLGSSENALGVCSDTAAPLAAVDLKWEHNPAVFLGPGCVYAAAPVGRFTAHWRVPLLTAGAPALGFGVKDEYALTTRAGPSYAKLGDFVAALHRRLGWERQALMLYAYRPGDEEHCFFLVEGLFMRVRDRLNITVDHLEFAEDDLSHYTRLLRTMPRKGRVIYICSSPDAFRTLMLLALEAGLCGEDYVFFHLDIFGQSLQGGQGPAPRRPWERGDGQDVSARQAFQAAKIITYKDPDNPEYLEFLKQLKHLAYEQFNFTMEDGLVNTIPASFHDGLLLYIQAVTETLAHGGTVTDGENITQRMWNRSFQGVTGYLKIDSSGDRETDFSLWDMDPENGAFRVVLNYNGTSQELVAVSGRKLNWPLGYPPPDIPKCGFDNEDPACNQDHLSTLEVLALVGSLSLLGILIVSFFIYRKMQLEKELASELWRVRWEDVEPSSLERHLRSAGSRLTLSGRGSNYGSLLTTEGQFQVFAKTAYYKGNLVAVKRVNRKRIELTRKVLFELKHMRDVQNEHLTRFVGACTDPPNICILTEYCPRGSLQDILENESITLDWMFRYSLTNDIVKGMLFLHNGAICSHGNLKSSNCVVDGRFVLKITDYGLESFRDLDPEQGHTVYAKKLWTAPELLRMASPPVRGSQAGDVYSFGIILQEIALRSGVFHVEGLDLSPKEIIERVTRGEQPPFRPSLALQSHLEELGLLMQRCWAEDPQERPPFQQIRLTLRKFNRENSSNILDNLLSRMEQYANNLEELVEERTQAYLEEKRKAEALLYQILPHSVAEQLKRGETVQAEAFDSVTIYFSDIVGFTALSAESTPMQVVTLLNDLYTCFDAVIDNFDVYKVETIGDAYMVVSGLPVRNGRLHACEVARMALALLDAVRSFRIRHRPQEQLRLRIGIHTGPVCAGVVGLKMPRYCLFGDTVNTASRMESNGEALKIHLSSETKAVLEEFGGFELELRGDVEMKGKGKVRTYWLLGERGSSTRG
Chain of Atrial natriuretic peptide receptor 2 (Homo sapiens) (P20594 whole entry, looked up): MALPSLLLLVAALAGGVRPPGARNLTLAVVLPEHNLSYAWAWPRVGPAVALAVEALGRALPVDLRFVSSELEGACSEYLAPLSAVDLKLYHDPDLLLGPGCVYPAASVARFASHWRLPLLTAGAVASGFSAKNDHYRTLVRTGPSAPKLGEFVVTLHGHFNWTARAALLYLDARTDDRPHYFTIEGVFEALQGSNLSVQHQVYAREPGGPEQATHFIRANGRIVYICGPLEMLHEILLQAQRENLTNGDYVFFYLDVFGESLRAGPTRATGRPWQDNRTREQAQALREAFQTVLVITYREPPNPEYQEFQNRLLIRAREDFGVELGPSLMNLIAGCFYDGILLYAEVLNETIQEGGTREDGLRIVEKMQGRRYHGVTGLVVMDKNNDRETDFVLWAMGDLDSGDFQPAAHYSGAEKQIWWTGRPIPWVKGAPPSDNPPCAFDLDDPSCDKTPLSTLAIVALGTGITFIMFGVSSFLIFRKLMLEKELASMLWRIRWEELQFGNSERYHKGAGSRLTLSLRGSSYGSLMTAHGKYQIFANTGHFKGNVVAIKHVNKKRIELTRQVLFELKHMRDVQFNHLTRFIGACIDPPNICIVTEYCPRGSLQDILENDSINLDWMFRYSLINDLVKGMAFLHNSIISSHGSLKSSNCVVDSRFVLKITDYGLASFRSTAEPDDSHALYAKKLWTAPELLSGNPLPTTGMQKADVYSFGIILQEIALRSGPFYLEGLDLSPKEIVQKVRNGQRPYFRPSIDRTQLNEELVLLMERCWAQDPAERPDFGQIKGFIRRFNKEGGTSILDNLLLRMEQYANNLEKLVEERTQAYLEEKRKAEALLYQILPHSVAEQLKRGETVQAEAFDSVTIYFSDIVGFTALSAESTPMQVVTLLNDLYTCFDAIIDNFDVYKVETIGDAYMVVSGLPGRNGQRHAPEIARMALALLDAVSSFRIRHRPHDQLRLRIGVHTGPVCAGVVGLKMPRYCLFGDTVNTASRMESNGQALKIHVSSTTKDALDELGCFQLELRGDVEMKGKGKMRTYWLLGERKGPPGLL
T1 sequence (P78324 whole entry, looked up, the tested form may be a part): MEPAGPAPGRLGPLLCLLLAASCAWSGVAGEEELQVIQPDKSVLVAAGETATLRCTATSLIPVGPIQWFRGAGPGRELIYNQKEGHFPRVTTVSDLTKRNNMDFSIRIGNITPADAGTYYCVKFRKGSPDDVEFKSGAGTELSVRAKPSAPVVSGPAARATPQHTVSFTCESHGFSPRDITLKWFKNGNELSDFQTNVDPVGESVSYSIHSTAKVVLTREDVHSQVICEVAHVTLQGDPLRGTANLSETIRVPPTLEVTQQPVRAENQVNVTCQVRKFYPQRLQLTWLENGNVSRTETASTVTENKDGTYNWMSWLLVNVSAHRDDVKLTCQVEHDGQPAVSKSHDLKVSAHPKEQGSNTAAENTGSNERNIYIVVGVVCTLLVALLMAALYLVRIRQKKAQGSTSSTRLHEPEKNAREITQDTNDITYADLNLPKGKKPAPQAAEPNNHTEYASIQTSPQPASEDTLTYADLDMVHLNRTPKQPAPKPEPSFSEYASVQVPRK
T1 sequence (Q08722 whole entry, looked up, the tested form may be a part): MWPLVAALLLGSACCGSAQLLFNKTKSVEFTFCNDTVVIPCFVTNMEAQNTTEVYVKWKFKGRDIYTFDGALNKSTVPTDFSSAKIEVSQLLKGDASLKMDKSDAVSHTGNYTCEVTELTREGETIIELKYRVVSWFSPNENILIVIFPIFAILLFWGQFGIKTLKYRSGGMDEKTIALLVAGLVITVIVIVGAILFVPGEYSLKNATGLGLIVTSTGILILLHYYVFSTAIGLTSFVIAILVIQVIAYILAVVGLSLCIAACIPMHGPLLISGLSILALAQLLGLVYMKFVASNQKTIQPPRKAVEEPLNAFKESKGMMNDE
Chain of Parathyroid hormone/parathyroid hormone-related peptide receptor (Homo sapiens) (Q03431 whole entry, looked up): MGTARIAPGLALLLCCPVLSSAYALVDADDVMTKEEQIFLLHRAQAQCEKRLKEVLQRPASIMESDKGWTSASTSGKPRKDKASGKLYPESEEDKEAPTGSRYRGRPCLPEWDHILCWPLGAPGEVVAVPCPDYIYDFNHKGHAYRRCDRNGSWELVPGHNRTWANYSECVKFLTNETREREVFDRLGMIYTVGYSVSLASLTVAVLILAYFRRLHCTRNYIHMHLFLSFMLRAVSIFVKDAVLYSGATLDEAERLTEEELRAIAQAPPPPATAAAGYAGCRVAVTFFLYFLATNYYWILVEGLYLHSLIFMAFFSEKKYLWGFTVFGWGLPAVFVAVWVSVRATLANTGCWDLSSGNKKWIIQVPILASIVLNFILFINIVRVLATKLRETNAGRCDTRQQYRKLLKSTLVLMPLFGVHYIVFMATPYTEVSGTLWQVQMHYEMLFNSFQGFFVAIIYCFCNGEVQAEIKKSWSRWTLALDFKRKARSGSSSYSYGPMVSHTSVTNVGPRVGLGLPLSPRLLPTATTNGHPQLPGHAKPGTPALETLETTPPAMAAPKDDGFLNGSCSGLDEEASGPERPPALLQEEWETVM

C[C@]12CC[C@@H]3c4ccc(O)cc4CC[C@H]3[C@@H]1CCC2=O
outcome [1]: inactive | outcome [2]: inactive | Potency [3]: inactive | Potency [4]: inactive | outcome [5]: inactive | outcome [6]: inactive | Potency [7]: inactive | Potency [8]: inactive | Potency [9]: inactive | Potency [10]: inactive | Potency [11]: inactive | Potency [12]: inactive | Potency [13]: inactive | Potency [14]: inactive

COC(=O)[C@H]1[C@H]2C[C@@H]3c4[nH]c5cc(OC)ccc5c4CCN3C[C@H]2C[C@@H](OC(=O)COc2ccc(OC)cc2)[C@@H]1OC
Potency [4]: inactive | Potency [7]: inactive | Potency [8]: inactive | Potency [9]: inactive | Potency [10]: inactive | Potency [12]: inactive | Potency [13]: inactive | Potency [14]: inactive

CNCCC(Oc1ccc(C(F)(F)F)cc1)c1ccccc1 (centres undefined)
Potency [4]: inactive | Potency [7]: inactive | Potency [13]: inactive | Potency [14]: inactive

Cc1ccc2nc(N)[nH]c(=O)c2c1Sc1ccncc1
Potency [4]: inactive | Potency [7]: 8360 nM (active) | Potency [14]: inactive

CC(=O)OCC(=O)[C@@]1(O)CC[C@H]2[C@@H]3CCC4=CC(=O)CC[C@]4(C)[C@H]3C(=O)C[C@@]21C
outcome [1]: inactive | outcome [2]: inactive | Potency [3]: inactive | Potency [4]: inactive | outcome [5]: inactive | outcome [6]: inactive | Potency [7]: inactive | Potency [8]: inactive | Potency [9]: inactive | Potency [10]: inactive | Potency [12]: inactive | Potency [13]: inactive | Potency [14]: inactive

CC(C)(C)c1onc(OCP(=O)(O)O)c1CC(N)C(=O)O (centres undefined)
outcome [1]: inactive | outcome [2]: inactive | Potency [3]: inactive | Potency [4]: inactive | outcome [5]: inactive | outcome [6]: inactive

CNCCCC1c2ccccc2C=Cc2ccccc21
outcome [1]: inactive | outcome [2]: inactive | Potency [4]: inactive | outcome [5]: inactive | outcome [6]: inactive | Potency [15]: inactive | Potency [7]: inactive | Potency [11]: 11900 nM (active) | Potency [13]: inactive

CCN(CC)CCNC(=O)c1c(C)[nH]c(/C=C2\C(=O)Nc3ccc(F)cc32)c1C
Potency [7]: 8360 nM (active) | Potency [9]: 11900 nM (active) | Potency [10]: 10600 nM (active) | Potency [11]: 2370 nM (active) | Potency [12]: 17400 nM (active) | Potency [14]: 21100 nM (active)

CC[C@H]1CN2CCc3cc(OC)c(OC)cc3[C@@H]2C[C@@H]1C[C@H]1NCCc2cc(OC)c(OC)cc21
outcome [1]: inactive | outcome [2]: inactive | Potency [3]: inactive | Potency [4]: inactive | outcome [5]: inactive | outcome [6]: inactive | Potency [7]: 333 nM (active) | Potency [8]: 1060 nM (active) | Potency [9]: 237 nM (active) | Potency [11]: 211 nM (active) | Potency [12]: 389 nM (active) | Potency [13]: 750 nM (active) | Potency [14]: 1330 nM (active)

CCCCN(CCCC)CC(O)c1cc(Cl)cc2c1-c1ccc(Cl)cc1/C2=C/c1ccc(Cl)cc1 (centres undefined)
Potency [4]: inactive | outcome [5]: inactive | Potency [7]: inactive | Potency [8]: inactive | Potency [9]: inactive | Potency [11]: inactive | Potency [13]: inactive | Potency [14]: inactive

Source: PubChem BioAssay (NCATS)
